Test results taken from PubChem BioAssay AID488969 (Vanderbilt High Throughput Screening Facility, 2010).
In all, about 110,000 compounds were measured (“z-score”: median about -0.1, highest 2% from about 2 on). The entries come from a sample that favours the highest values as a whole. Active and inactive are the calls of the source.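 How the source made its calls: active means z-score in the third read window above 3 or below -3; inactive means the rest.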

The compounds below were run against Metabotropic glutamate receptor 8 (Rattus norvegicus) (UniProt P70579) (assay: mGluR8 Gi/Go-coupled signaling modulation – cell-based, rat, thallium flux, HTS, primary screen (AID 488969)). Details: HEK293 rat mGluR8, GIRK (G protein-gated inwardly rectifying potassium channel) thallium flux, FluoZin2; at 10 µM; stronger effect = higher value; submaximal glutamate (EC20) added with thallium.
Metabotropic glutamate receptor 8 (Rattus norvegicus), sequence (P70579 whole entry, looked up): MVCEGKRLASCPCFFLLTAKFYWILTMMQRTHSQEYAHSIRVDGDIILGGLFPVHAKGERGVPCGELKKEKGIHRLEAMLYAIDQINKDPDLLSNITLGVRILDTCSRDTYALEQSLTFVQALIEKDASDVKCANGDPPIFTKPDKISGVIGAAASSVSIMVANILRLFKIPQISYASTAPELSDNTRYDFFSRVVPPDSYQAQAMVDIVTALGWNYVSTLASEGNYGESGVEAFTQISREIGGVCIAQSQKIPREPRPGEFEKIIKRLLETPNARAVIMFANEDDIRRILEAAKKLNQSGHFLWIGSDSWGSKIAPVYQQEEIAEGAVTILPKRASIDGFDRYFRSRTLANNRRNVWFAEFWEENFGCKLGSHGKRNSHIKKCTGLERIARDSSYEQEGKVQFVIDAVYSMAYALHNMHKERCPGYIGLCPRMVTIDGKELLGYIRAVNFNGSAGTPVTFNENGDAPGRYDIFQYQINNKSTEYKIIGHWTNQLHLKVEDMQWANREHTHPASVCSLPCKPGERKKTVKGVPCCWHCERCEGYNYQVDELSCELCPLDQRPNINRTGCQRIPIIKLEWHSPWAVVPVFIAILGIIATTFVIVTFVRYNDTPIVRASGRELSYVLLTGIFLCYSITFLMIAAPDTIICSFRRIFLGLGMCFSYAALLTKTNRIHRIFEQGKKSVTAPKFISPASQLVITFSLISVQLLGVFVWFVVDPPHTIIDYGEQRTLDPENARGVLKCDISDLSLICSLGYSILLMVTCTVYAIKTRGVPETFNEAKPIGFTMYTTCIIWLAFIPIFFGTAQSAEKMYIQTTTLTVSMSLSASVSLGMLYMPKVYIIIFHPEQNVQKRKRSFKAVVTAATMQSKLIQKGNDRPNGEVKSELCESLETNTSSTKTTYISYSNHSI
`CC(C)(C)C1CC=C2C(C#N)=C(N)C(C#N)(C#N)C(c3cccs3)C2C1` (centres undefined) gave a z-score of 0.0392. `COc1ccc(Nc2ncnc3ccccc23)c(OC)c1` showed a z-score of -0.192. `CCN(CC)C(=O)C(Sc1ccccc1)c1ccccc1` (centres undefined) gave a z-score of 0.926. `CC(Sc1ncnc2ccccc12)C(=O)Nc1ccc2c(c1)OCCO2` (centres undefined) was tested, and the z-score was -0.25. `CC(C)(C)Nc1nc(NN)nc(NC(C)(C)C)n1` showed a z-score of -0.766. With `Cc1ccc(NC(=O)C(NC2CCCc3ccccc32)c2ccccc2)cc1Cl` (centres undefined) the z-score was -0.174. `CCOC(=O)C(NC(=O)CC)(Nc1nc2c(s1)CCCC2)C(F)(F)F` (centres undefined) showed a z-score of -0.0129. For `COc1ccc2c(c1)c(=O)cc(-c1ccccc1)n2C`, the z-score was -0.0758. `O=C(COc1ncnc2ccc(Br)cc12)NCc1ccc2c(c1)OCO2` showed a z-score of -0.00987. `Cc1cccc(NC(=O)CSc2nsc(SCC(=O)Nc3cccc(C)c3)c2C#N)c1` gave a z-score of -0.0761. With `C=CCn1c(-c2cccs2)nc2ccccc21` the z-score was 3.14 (active). With `CC(=O)NCC(=O)N(c1ccccc1)C1(C(=O)NC2CCCCC2)CCCCC1` the z-score was 0.432. `COC(=O)c1cccc(-n2c(C)cc(C=O)c2C)c1` gave a z-score of -0.0226. `CCOC(=O)c1c(-c2ccccc2)csc1NC(=S)NC` was tested, and the z-score was 7.44 (active). Compound `Cc1ccccc1-c1nc(-c2ccc(NC(=O)c3ccc(Br)o3)cc2)no1` has a z-score of 0.0114. For `COc1ccc(C(=O)NCc2ccccc2)cc1Br`, the z-score was -0.234. Compound `CCCCn1c(-c2cccnc2)n[nH]c1=S` has a z-score of -0.106. Compound `c1ccc(-c2csc3ncn4nnnc4c23)cc1` has a z-score of -0.177. `COc1ccc(OC)c(/C=N/NC(=O)CC2C(=O)NN=C2C)c1` (centres undefined) gave a z-score of -0.12. Work on `CCNC(=S)NN(c1ccccc1)c1ccccc1` yielded a z-score of 0.837. `CCOC(=O)NC1(NCC(C)C)Oc2ccccc2O1` gave a z-score of -0.313. In the case of `CCc1cc(-c2n[nH]c(=S)n2CC)cs1`, the z-score is reported as -0.194. `O=C1NCCCC1C(=O)N/N=C/c1ccccc1` (centres undefined) was tested, and the z-score was 0.00752. `COc1ccc(OC)c(NC(=S)N2CCN(C/C=C/c3ccccc3)CC2)c1` was tested, and the z-score was -0.183. With `CCOc1cc(C2C(C#N)=C(N)Oc3n[nH]c(C)c32)ccc1OCCN1CCOCC1` (centres undefined) the z-score was -0.102. `O=C(OCCN1C(=O)c2cccc3c(N4CCOCC4)ccc(c23)C1=O)c1cc(Cl)cc(Cl)c1` was tested, and the z-score was 5.23 (active). In the case of `CCc1cc(C(=O)N=Nc2c(O)[nH]c3ccc([N+](=O)[O-])cc23)c2ccccc2n1`, the z-score is reported as -0.481. With `O=C1CC(c2cccs2)Sc2nc3ccccc3n21` (centres undefined) the z-score was 1.16. Compound `CC(=O)Nc1ccc(OC(=O)c2cc3cc(Br)cc(Br)c3oc2=O)cc1` has a z-score of -0.128. For `CC(C)n1cc(NC(=O)c2cc(-c3ccccc3)on2)cn1`, the z-score was 16.8 (active). `CC1CC(C)CN(C(=O)c2cc(-c3ccccn3)nc3ccccc23)C1` (centres undefined) was tested, and the z-score was -1.27. Work on `C=C(C)C1CC=C(C)/C(=N\NC(=O)CNc2ccccc2OC)C1` (centres undefined) yielded a z-score of 0.0831. With `CCc1cccc(CC)c1NC(=O)COC(=O)CCc1cc(OC)c(OC)c(OC)c1` the z-score was -0.0755. With `CC(C)N1C(=S)SC(C)(C)C1NO` (centres undefined) the z-score was -0.154. `Cc1ccc(C)c(OCC(=O)N/N=C/c2c(C)nn(-c3ccccc3)c2Cl)c1C` gave a z-score of -0.185. In the case of `C/C(=N/NC(=O)c1ccc(O)cc1)c1cccc([N+](=O)[O-])c1`, the z-score is reported as -0.369. `C=CCn1c(NCCc2ccccc2)nc2c1c(=O)n(C)c(=O)n2C` was tested, and the z-score was 0.0292. With `O=C(Nc1ccc([N+](=O)[O-])cn1)c1cc(-c2cccc(Br)c2)nc2ccccc12` the z-score was 0.61. In the case of `CCc1c(C)nc(SCC(=O)N2CCc3ccccc32)[nH]c1=O`, the z-score is reported as 4.54 (active). `COc1ccc(CCNC(=O)c2nc3ncccn3n2)cc1OC` gave a z-score of 0.169. `CCn1c(SCC(=O)c2cc(C)n(C)c2C)nnc1-c1ccccc1` gave a z-score of 0.0656. `CCOC(=O)C1=C(C)Nc2nc(SCc3cccnc3)nn2C1c1ccc(OC)cc1` (centres undefined) was tested, and the z-score was 0.463. With `CCCCOC(=O)c1ccc(NC(=O)c2ccoc2C)cc1` the z-score was -0.0292. Work on `Cc1cc(C(F)(F)F)nc(SCC(=O)NC2=NC(=O)C(C)S2)n1` (centres undefined) yielded a z-score of 0.475. `C=CCNC(=S)N1CCN(c2ccc([N+](=O)[O-])cc2)CC1` was tested, and the z-score was 2.09. In the case of `CC(Oc1ccc2ccccc2c1)C(=O)NNC(=S)NC(=O)c1ccco1` (centres undefined), the z-score is reported as 4.46 (active). In the case of `NC(=O)c1ccc(Cc2ncc(C(F)(F)F)cc2Cl)s1`, the z-score is reported as 4.24 (active). Work on `CCOC(=O)C1=NNC(C(=O)c2ccc(C)cc2)C1c1ccc(C)cc1` (centres undefined) yielded a z-score of -0.512. For `CCSc1nnc(NC(=O)NC(CC)(C(F)(F)F)C(F)(F)F)s1`, the z-score was 3.86 (active). `COc1cccc(C(=O)N/N=C(/CCC(=O)O)c2ccccc2)c1` gave a z-score of -0.189. `O=c1c2ccccc2[nH]c(=S)n1C1CCCCC1` was tested, and the z-score was 12.5 (active). In the case of `C=CCn1c(SCc2c(C)noc2C)nc2sc3c(c2c1=O)CCC(C)C3` (centres undefined), the z-score is reported as 2.65. In the case of `O=C(Nc1ccc(F)cc1F)c1ccc(-n2cncn2)nc1`, the z-score is reported as -0.0309. With `COCCNC(=O)CN1C(=O)CSc2ncccc21` the z-score was 3.57 (active). For `Cc1ccc(CNC(=O)C(Cc2ccccc2)NS(=O)(=O)c2ccc3c(c2)CCC(=O)N3)cc1` (centres undefined), the z-score was 0.0976. `N#C/C(=C/c1cn(-c2ccccc2)nc1-c1cccc(S(=O)(=O)N2CCOCC2)c1)C(=O)NCc1ccco1` showed a z-score of -0.112. `COc1cc(/C=C2/SC(=S)NC2=O)ccc1OS(=O)(=O)c1ccc(C)cc1` showed a z-score of -2.12. For `Cc1cccc(C(=O)NC(=S)Nc2ccc(S(=O)(=O)N3CCCCC3)cc2)c1`, the z-score was -0.0168. `Cc1cc(C2=NNC(=NCc3ccccc3)SC2)c(C)n1-c1c(C)n(C)n(-c2ccccc2)c1=O` showed a z-score of -0.278. With `Cc1ccc(C(=O)CC(=O)c2cc(Cl)ccc2O)cc1` the z-score was 7.14 (active). With `Cc1cccc(NC(=S)NN(Cc2ccccc2)c2ccccc2)c1C` the z-score was -0.141. `NC(=O)c1ccc(F)cc1` gave a z-score of 0.635. For `CCCOc1ccc(C(C(=O)OCCN(CC)CC)c2ccccc2)cc1` (centres undefined), the z-score was 2.43. Work on `CC1CCCN(c2nc(-c3cccnc3)nc3scc(-c4ccccc4)c23)C1` (centres undefined) yielded a z-score of -0.0274. For `COC(=O)c1ccccc1NC(=O)c1cccc(NC(=O)CSCc2ccccc2)c1C`, the z-score was -0.0727. For `CC(=O)C(/C=N/c1cc(-c2ccc(C)cc2)nn1-c1ccccc1)=C(\C)O`, the z-score was -0.251. With `CCc1ccc(NC(=O)CSc2nc3n[nH]c(C)c3c(=N)n2-c2cccc(OC)c2)cc1` the z-score was 0.339. Work on `C=CCc1c(C)nc(C)nc1N/N=C/c1ccccc1O` yielded a z-score of 2.25. Work on `Cc1c(C(=O)N/N=C/C(C)C)[nH]c2c([N+](=O)[O-])cccc12` yielded a z-score of -0.722. For `CCOC(=O)c1c(-c2ccccc2)oc2ccc(O)c(CN3CCCC3)c12`, the z-score was 1.41. With `C=CCN(CC=C)S(=O)(=O)c1ccc(NC(=S)NC(=O)/C=C/c2ccc(C)cc2)cc1` the z-score was -0.0815. With `CCN(CC(=O)Nc1ccc(OC)c(OC)c1)S(=O)(=O)c1ccc(C)cc1` the z-score was 0.404. `O/N=C1\CCc2cc(Cl)ccc21` gave a z-score of 0.365. Work on `CC(C)CC(NC(=O)c1ccc(Cl)cc1)C(=O)O` (centres undefined) yielded a z-score of -0.0425. Compound `Cc1ccc(S(=O)(=O)N2CCN(CCO)CC2)cc1-c1nnc2c3ccccc3c(C)nn12` has a z-score of -0.156. Compound `CC1CC(C)(C)NC(=S)N1CC(=O)N(C)Cc1ccccc1` (centres undefined) has a z-score of -0.189. With `CCOC(=O)N1CCN(/C=C(\C#N)c2nc3ccccc3s2)CC1` the z-score was 1.73. Compound `Cc1ccc(S(=O)(=O)N2Cc3ccccc3CC2C(=O)Nc2ccc3c(c2)OCO3)cc1` (centres undefined) has a z-score of -0.0374. For `Fc1cc(Br)ccc1NC(=S)NCCc1ccccc1`, the z-score was 7.09 (active). In the case of `O=C1CC(N2CCN(Cc3ccccc3)CC2)C(=O)N1c1ccc2c(c1)OCCO2` (centres undefined), the z-score is reported as -0.057. `CN(C)CCNS(=O)(=O)c1ccc(Cl)cc1` was tested, and the z-score was 1.34. In the case of `Fc1ccc(NC(=S)Nc2ccccc2OC(F)F)cc1Cl`, the z-score is reported as 6.05 (active). For `Cc1ccc(Nc2cc(C)nn2-c2nc(C)cc(C)n2)cc1`, the z-score was 0.547. Compound `CCCC(=O)Nc1ccc(NC(=O)c2cccc(OC)c2)nc1` has a z-score of 2.18. In the case of `COC(=O)Oc1cncc(C(=O)O)c1`, the z-score is reported as -0.0704. `Cc1cc(S(=O)(=O)n2cnc3cc([N+](=O)[O-])ccc32)ccc1Cl` gave a z-score of -0.268. `CC(C)OP(=O)(OC(C)C)C1(O)C(=O)Nc2ccccc21` (centres undefined) showed a z-score of -0.0437. Work on `CCOC(=O)N1CCC(NC(=O)C2CCN(c3ccc(N4CCOCC4)nn3)CC2)CC1` yielded a z-score of -0.202. `C(=N\n1cnnc1)/c1nc2ccccc2[nH]1` was tested, and the z-score was -0.217. For `CC1(C)CC(=O)c2sc(NC(=O)CN3CCOCC3)nc2C1`, the z-score was 0.431. `CCn1cc(CNC(=O)/C=C/c2ccc([N+](=O)[O-])cc2)c(C)n1` showed a z-score of -0.204. `COc1ccc(CNc2nc(-c3cccnc3)nn2C(=O)c2ccco2)cc1` was tested, and the z-score was 9.48 (active). Compound `CCCCn1c(O)c(N=Nc2ccccn2)c2ccccc21` has a z-score of 2.97. In the case of `Cc1ccc(C(=O)OCC(=O)NCc2ccco2)cc1`, the z-score is reported as -0.195. Compound `CCN1CCCC1CNC(=O)c1c(O)c2c([nH]c1=O)CCCC2` (centres undefined) has a z-score of -0.0826. `CCOc1ccc(NC(=S)N/N=C(\C)Cc2ccc(OC)cc2)cc1` was tested, and the z-score was 1.35. `COc1cc(/C=N/NC(=O)COc2c(C)cc([N+](=O)[O-])cc2C)ccc1OC(=O)c1ccccc1` showed a z-score of -0.81. With `CC1(C)C(=O)OC(c2cccn2-c2ccc([N+](=O)[O-])cc2)C(C)(C)C1=O` (centres undefined) the z-score was -0.471. For `Cc1ccccc1C(=O)NNC(=S)Nc1cccc(C(F)(F)F)c1`, the z-score was -0.0547. `Cc1c(CN(C)CCc2ccccc2)c(=O)n(-c2ccccc2)n1C` showed a z-score of -0.04. `CC(NC(=O)c1ccccc1)C(=O)NC1=NCCS1` (centres undefined) showed a z-score of 0.0634. `CCN(CCCNC(=O)CCNC(=O)Cn1ccc2ccccc2c1=O)c1ccccc1` gave a z-score of -0.46. For `Cc1ccc(NC(=S)N2CCOCC2)cc1`, the z-score was -0.0267. Work on `CCCn1c(SCC(N)=O)nc2c(c1=O)C1(CCCC1)Cc1ccccc1-2` yielded a z-score of -0.333. Work on `CC(Nc1cc(N2CCCC2)ccc1[N+](=O)[O-])c1ccccc1` (centres undefined) yielded a z-score of -0.624. In the case of `CC(C)CN1C(=O)/C(=C/c2cccs2)NC1=S`, the z-score is reported as 15.8 (active). In the case of `CCOc1ccc(C(=O)/C=C/c2ccccc2C(F)(F)F)cc1`, the z-score is reported as -0.354. Work on `Cc1cc2c(nn1)CCc1nonc1-2` yielded a z-score of 0.0142. Work on `CCCOc1ccc(C(=O)NNC(=S)NC(C)=O)cc1` yielded a z-score of 0.435. Compound `C=CCn1c(=N)n(CC(=O)OCC)c2ccccc21` has a z-score of 0.534. With `COc1cc(/C=N/NC(=O)C(Cc2c[nH]c3ccccc23)NC(=O)OCc2ccccc2)cc([N+](=O)[O-])c1O` (centres undefined) the z-score was -0.505. For `CCN1CCN(C(=O)Nc2cccc3ccccc23)CC1`, the z-score was -0.222. In the case of `COc1cccc(NC(=O)CSc2nc(N)cc(N)n2)c1`, the z-score is reported as 3.37 (active). `CCOC(=O)C1=C(C)NC(=O)NC1c1ccc(Br)o1` (centres undefined) showed a z-score of 2.92. In the case of `CN(C)S(=O)(=O)c1cccc(NC(=S)NN=C(Cc2ccccc2)Cc2ccccc2)c1`, the z-score is reported as 0.673. In the case of `O=C(Cn1cnc2c(nnn2Cc2ccc(F)cc2)c1=O)N1CCN(c2ccccc2)CC1`, the z-score is reported as -0.0198. `Cc1ccc(OC(=O)CCc2c(C)nc3ncnn3c2C)cc1` showed a z-score of -0.382. For `C/C(=N\NC(=O)c1ccc(Cl)cc1)c1ccc(Br)s1`, the z-score was 8.88 (active). With `COC(=O)c1ccc(NC(=O)CSc2nnc(COc3ccccc3)n2C)cc1` the z-score was 11.8 (active).
